Assay outcomes: PubChem BioAssay, several laboratories
HIF activator = HIF pathway transcriptional activation; actives 0.32% (n = 300,000); U2OS HRE-luciferase reporter, luminescence; normalized: DMSO 0%, desferrioxamine 100%; activation, % at 7.5 µM (by protocol);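 active = mean activation of at least 10% of the iron chelator positive control signal, with at least half of replicates also reaching 10%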
STK33 kinase inh = human STK33 kinase inhibition; Q9BYT3; purified STK33, MBP phosphorylation, ADP-Glo luminescence; inhibition, % at 10 µM; actives 0.073% (n = 320,000); AID 2661;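 active = inhibition at or above 25%, using the most active replicate where run in duplicate; inactive = inhibition below 25%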
Target sequence (Q9BYT3 whole entry, looked up): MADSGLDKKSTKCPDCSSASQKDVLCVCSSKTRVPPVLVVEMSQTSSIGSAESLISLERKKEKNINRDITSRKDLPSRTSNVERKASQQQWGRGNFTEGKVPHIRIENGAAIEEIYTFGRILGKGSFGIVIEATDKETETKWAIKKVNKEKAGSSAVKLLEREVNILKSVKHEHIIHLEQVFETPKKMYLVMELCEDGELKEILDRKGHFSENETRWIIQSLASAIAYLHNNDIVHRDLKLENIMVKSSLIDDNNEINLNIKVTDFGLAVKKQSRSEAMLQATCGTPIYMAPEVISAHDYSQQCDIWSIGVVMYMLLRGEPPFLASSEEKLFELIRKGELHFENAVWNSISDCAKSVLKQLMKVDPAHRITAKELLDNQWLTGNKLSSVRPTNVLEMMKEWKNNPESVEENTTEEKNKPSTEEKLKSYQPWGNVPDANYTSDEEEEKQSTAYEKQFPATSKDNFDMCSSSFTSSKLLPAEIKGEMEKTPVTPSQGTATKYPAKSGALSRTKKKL
Dyrk1A ADPGlo = blocks rat Dyrk1A kinase activity; ADP-Glo luminescence, NFATc1 peptide; inhibition, % at 12.5 µM; actives 0.43% (n = 310,000); AID 504441; in the data active = inhibition above about 50%;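 also: plate controls were vehicle with enzyme for no effect and no enzyme for full effect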
PP1 counter = blocks human PP1-alpha phosphatase, a PP5 counter-screen | P62136 | purified PP1alpha, OMFP fluorescence | inhibition, % at 6.7 µM | actives 0.9% (n = 320,000) | AID 2235;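 active = inhibition above the mean inhibition of all tested compounds plus 3 SD, computed separately for each screening campaign, cut at about 15% in these data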
PP5 inh = inhibitors of human protein phosphatase 5 (PP5) | purified PP5c, OMFP substrate fluorescence | actives 0.18% (n = 320,000) | inhibition, % at 6.7 µM;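 active = inhibition above the campaign's mean inhibition across all tested compounds plus 3 SD, cut at about 9.5% in these data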;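 also: 0% = DMSO only and 100% = 100 µM cantharidin control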
* marks the source's active call; other numbers are inactive results; · = no result given. Compounds with a hit are over-represented: about 1.5% of the library has one in this group of screens.

SMILES	HIF activator	STK33 kinase inh	Dyrk1A ADPGlo	PP1 counter	PP5 inh
Cc1cc(C)c(C(=O)N2CCCC(N3CCN(c4cccc(C(F)(F)F)c4)CC3)C2)o1 (stereo not drawn)	134.8*	0.6	5.4	0.8	0.2
Cc1cccnc1NC(=O)c1ccc(S(=O)(=O)N2CCC(C)CC2)cc1	-0.3	-1.1	11.7	16.2*	-0.3
CCC1(c2ccccc2)NC(=O)N(CC(=O)Nc2cc(S(=O)(=O)N3CCCCCC3)ccc2OC)C1=O (stereo not drawn)	-38.9	0.6	11.7	6.3	2.4
CCCCN(C(=O)c1c(C)[nH]c(C(=O)OCC)c1C)c1ccccc1	10.4*	-0.3	2.4	-0.6	3.6
Nc1c(SCCC(=O)O)ccc2c1C(=O)c1ccccc1C2=O	-0.1	14.5	37.6	11.6	5.0
Cc1ccc(OCCn2c(C)c(/C=N/n3cnnc3)c3ccccc32)cc1	-3.1	-0.2	-0.8	1.1	0.7
CS(=O)(=O)c1ccc(Cl)c(NC(=O)c2cc(=O)[nH]c3ccc(S(=O)(=O)N4CCOCC4)cc23)c1	-0.3	-0.6	-3.2	-3.2	-1.3
CC(=O)N1c2ccc(S(=O)(=O)N3CCC(C(=O)Nc4cccc(C(F)(F)F)c4)CC3)cc2CC1C (stereo not drawn)	0.0	-0.1	-0.4	-2.4	6.4
CCCSc1ccc([C@H]2N[C@@](C)(C(=O)OC)[C@H]3C(=O)N(C)C(=O)[C@@H]23)cc1OC	0.3	-0.7	-1.9	-3.2	1.8
CCOc1ccc(-c2nc(C#N)c(NCC3CCCO3)o2)cc1 (stereo not drawn)	-0.4	-2.4	3.7	1.5	1.4
COc1cc(-c2nc(C(=O)NCC3CCCO3)cc3c2[nH]c2ccccc23)cc(OC)c1OC (stereo not drawn)	-0.1	2.0	1.6	-0.1	8.5
CC1CCc2c(sc3nc(CN4CCN(S(=O)(=O)c5ccccc5[N+](=O)[O-])CC4)[nH]c(=O)c23)C1 (stereo not drawn)	0.1	-2.9	-1.2	15.9*	5.8
O=c1c2ccc(Cl)cc2nc(-c2cccc(C(F)(F)F)c2)n1O	0.6	-1.3	11.8	16.4*	2.9
O=C(N/N=C/c1ccc(COc2ccc(Br)cc2)o1)c1ccc2c(c1)OCO2	-0.4	·	-0.7	·	·
COc1ccc(OC)c(C2=Nn3c(nnc3-c3cc(C)[nH]n3)SC2)c1	58.3*	-1.6	·	-7.8	1.1
Cc1ccc(S(=O)(=O)Nc2cccc(-c3ccc(N4CCCCCC4)nn3)c2)cc1C	1.9	-0.8	6.3	17.1*	4.3
C=CCn1c(SCN2C(=O)c3ccccc3C2=O)nc2ccc(Cl)cc2c1=O	-0.5	0.1	13.4	2.8	1.1
N/C(=N\OC(=O)c1cccs1)c1ccc(Cl)cc1	12.1*	-4.6	·	-4.4	-3.2
CCN(CC(=O)Nc1c(F)cccc1F)C(=O)CNC(=O)c1ccc(Br)o1	1.3	-0.8	-2.5	-2.0	0.1
COC(=O)c1ccc(NC(=O)COc2ccc(C3C(C#N)=C(N)Oc4c3ccc3ccccc43)cc2OC)cc1 (stereo not drawn)	0.0	-0.2	-2.2	15.9*	2.6
CCOC(=O)CN(C(=O)COc1nc(C)cc(C)c1C#N)c1cccc(Cl)c1	24.6*	0.3	13.2	-3.3	1.0
CCOC(=O)C1CCC(CN(Cc2ccccc2)S(=O)(=O)c2ccc([N+](=O)[O-])cc2)CC1 (stereo not drawn)	-22.2	-1.1	-1.0	0.6	1.0
CCCn1c2ccccc2c2cnn(CC(=O)NC3CCCCC3)c(=O)c21	-0.3	-4.5	0.3	2.2	0.9
O=C(OCc1ccc(F)cc1)c1cc(S(=O)(=O)N2CCCCC2)ccc1N1CCOCC1	0.0	-2.1	-0.9	-1.7	-1.9
CC1=NN(C(N)=S)C(=O)C1N=Nc1ccc(C)cc1C (stereo not drawn)	1.9	-2.1	·	6.5	2.6
SMILES	HIF activator	STK33 kinase inh	Dyrk1A ADPGlo	PP1 counter	PP5 inh
COc1cccc(/C=N/NC(=O)c2ccc([N+](=O)[O-])cc2Cl)c1O	10.8*	-0.7	-1.2	-3.1	-2.1
Cc1ccc(S(=O)(=O)N2CCOC23CCN(C(=O)c2cc(Cl)ccc2Cl)CC3)cc1	70.1*	3.3	-4.0	-1.0	1.9
CN(CC(=O)Nc1ccc(F)c(F)c1F)C(=O)CC1CCCCC1	·	-0.5	-0.8	-1.8	0.1
Cc1ccc(NC(=O)CNc2cccc(Br)c2)cc1S(=O)(=O)N1CCOCC1	·	2.0	-3.2	·	·
O=c1c(-c2c(O)cc(O)c3c2O[C@H](c2ccc(O)cc2)CC3)c(-c2ccc(O)cc2)oc2cc(O)cc(O)c12	·	25.3*	34.9	·	·
CNC(=S)Nc1cccc(-c2cnc3ccccc3n2)c1	1.9	25.7*	28.5	-3.8	0.8
Cc1sc(NC(=O)c2ccco2)c(CN2CCC(C)CC2)c1C	51.0*	2.0	-0.8	2.7	6.5
O=C(CCCN1C(=O)/C(=C/c2ccccc2Cl)SC1=S)NNC(=O)c1ccncc1	-2.0	-1.4	-4.0	6.2	0.3
COc1cc(N=Nc2cccc(S(N)(=O)=O)c2)c2ccccc2c1N	1.1	4.3	58.5*	7.8	5.7
